Assay [1] concerns the target Glutathione peroxidase 1 (Homo sapiens) (UniProt P07203). In words: Primary qHTS Assay for Inhibitors of Recombinant Selenoprotein Glutathione Peroxidase 1 (GPX1) (AID 1845191). Note: nearly all actives have a fitted effect of over 65% in size. In a few lines: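 10 nM GPX1 + cpd, 30 min RT; start w/ 1 mM GSH, 0.5 mM cumene hydroperoxide, 0.5 mM NADPH, 100 nM GR, 0.01% BSA; buffer 50 mM Tris-HCl pH 7.5, 2 mM EDTA, 150 mM NaCl; Fl 340/450, 0 & 15 min.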

The target in assay [2] is Phospholipid hydroperoxide glutathione peroxidase GPX4 (Homo sapiens) (UniProt P36969). In words: Primary qHTS Assay for Inhibitors of Recombinant Selenoprotein Glutathione Peroxidase 4 (GPX4) (AID 1845192). Note: nearly all actives have a fitted effect of over 65% in size. Summed up:
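NADPH consumption, followed by fluorescence at 340/450 nm between 0 and 15 min, reports GPX4 activity via coupled glutathione reductase (100 nM). Enzyme 200 nM was pre-exposed to compound 30 min; 0.5 mM cumene hydroperoxide and 1 mM GSH served as substrates.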
Background: qHTS replaces the single test concentration by a dilution series.

The target of assay [3] is Luciferin 4-monooxygenase (Photinus pyralis) (UniProt P08659). Put plainly: Primary firefly luciferase (FLuc) qHTS assay for identification of artifact compounds. (AID 1845220). Note: nearly all actives have a fitted effect of over 60% in size. In a few lines:
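Compounds sat 15 min at room temperature with 10 uM luciferin and 10 uM ATP (pH 7.6 Tris acetate). Firefly luciferase (10 nM final) was then added, and luminescence was read 5 min later. Data normalized to no-enzyme and DMSO controls were Hill-fitted.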

The nature of assay [4]: Primary fluorescence-based thiol-reactive (MSTI) qHTS assay for identification of artifact compounds. (AID 1845221). Note: nearly all actives have a fitted effect of over 65% in size. Note: potency is the fitted concentration of half-maximal effect. Summed up:
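Thiol-reactive compounds detected by quenching of 4 uM MSTI fluorescence (525/598 nm) after 1 h room-temperature dark incubation in PBS pH 7.4, 2% DMSO. qHTS titration; percent inhibition Hill-fitted against Acetyl-MSTI/MSTI controls.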

The subject of assay [5] is Nanoluciferase (engineered Oplophorus gracilirostris luciferase). Put plainly: Primary Nanoluciferase (NLuc) qHTS assay for identification of artifact compounds. (AID 1845222). Note: series mostly up to about 54 µM. In a few lines: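 Luminescence from secreted NLuc (filtered, 1:55-diluted S16 cell medium) read 5 min after Nano-Glo substrate; compounds preincubated 15 min, RT. Hill fits of inhibition normalized to DMSO and no-enzyme.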

Assay [6] is described as follows: Primary redox qHTS assay for identification of artifact compounds. (AID 1845223). Summed up:
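Amplex Red (25 uM) and HRP (250 mU/mL) in HBSS, with compounds for 15 min, then 250 uM DTT for 30 min, room temperature, dark. Fluorescence 525/598 nm read; normalized to DMSO and 10 uM DA3003; Hill fit.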

Here are results for 19 compounds from PubChem BioAssay (NCATS).

Inconclusive results are not listed. Activity calls are given as the source filed them. Calls come from the whole dose curve; as a rule, active = well fitted curve in the direction sought with a large enough effect; inconclusive = small, poorly fitted or top-dose-only effect, or another doubt; inactive = no such curve, though single readings can be large; an effect the other way counts as inactive or inconclusive.

Sequence of Phospholipid hydroperoxide glutathione peroxidase GPX4 (Homo sapiens) (P36969 whole entry, looked up): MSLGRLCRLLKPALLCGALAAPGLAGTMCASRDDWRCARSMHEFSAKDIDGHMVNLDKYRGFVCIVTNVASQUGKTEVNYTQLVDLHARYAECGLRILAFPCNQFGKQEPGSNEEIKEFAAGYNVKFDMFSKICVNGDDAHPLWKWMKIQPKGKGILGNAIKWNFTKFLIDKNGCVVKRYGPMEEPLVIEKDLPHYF
Sequence of Glutathione peroxidase 1 (Homo sapiens) (P07203 whole entry, looked up): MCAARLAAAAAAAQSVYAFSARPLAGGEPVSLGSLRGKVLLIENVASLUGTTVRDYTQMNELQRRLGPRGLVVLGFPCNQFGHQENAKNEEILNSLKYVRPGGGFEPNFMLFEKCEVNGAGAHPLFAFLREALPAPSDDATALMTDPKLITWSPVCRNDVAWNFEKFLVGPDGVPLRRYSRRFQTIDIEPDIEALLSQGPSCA

For the compound `N#Cc1c(Oc2ccc(F)c(NC(=O)Cc3cccc(C(F)(F)F)c3)c2)ccc2nc(NC(=O)C3CC3)sc12`, the Potency result in assay [1], in assay [2], in assay [3], in assay [4], in assay [5] and in assay [6] was “inactive” each time.
As to `O=C(NCc1ccc(F)cc1)C(=O)c1c[nH]c2ccccc12`, the Potency entry in assay [1], in assay [2], in assay [3], in assay [4], in assay [5] and in assay [6] was “inactive” throughout.
Consider `O=C(O)/C=C/c1cc2c(cc1O[C@@H]1O[C@H](CO)[C@@H](O)[C@H](O)[C@H]1O)OCO2`, for which the Potency result in assay [1], in assay [2], in assay [3], in assay [4], in assay [5] and in assay [6] was “inactive” each time.
Regarding `CCCC(=O)C1CCN(c2ncnc3c2CN(C(=O)c2ccc(-c4ccccc4)cc2)CC3)CC1`, the Potency entry in assay [1], in assay [2], in assay [3], in assay [4], in assay [5] and in assay [6] was “inactive” throughout.
Take `Cc1ccc(-c2c(C(=O)CF)n(CCCO)c3ncnc(N)c23)cc1`: the Potency result in assay [1], in assay [2], in assay [3], in assay [4], in assay [5] and in assay [6] was “inactive” throughout.
In the case of `O=C(c1cn(Cc2cncn2Cc2ccc(Br)cc2)cc1-c1cccc2ccccc12)N1CCOCC1`, the Potency entry in assay [1], in assay [2], in assay [3], in assay [4], in assay [5] and in assay [6] was “inactive” in each case.
In the case of `COc1ccc(CCO[C@@H]2CCCC[C@H]2N2CC[C@@H](O)C2)cc1OC`, the Potency result in assay [1], in assay [2], in assay [3], in assay [4], in assay [5] and in assay [6] was “inactive” in each case.
Consider `CC1=C(C(=O)O)/C(=C/CO[C@@H]2O[C@H](COC(=O)/C=C/c3ccc(O)cc3)[C@@H](O)[C@H](O)[C@H]2O)C(O)C1` (some centres undefined), for which the Potency entry in assay [1], in assay [2], in assay [3], in assay [5] and in assay [6] was “inactive” throughout. Further, the Potency in assay [4] was 1.46 µM (active).
Regarding `COC(=O)C1=CO[C@@H](O[C@@H]2O[C@H](CO)[C@@H](O)[C@H](O)[C@H]2O)[C@@H]2[C@@](C)(O)[C@@H](OC(=O)/C=C/c3ccc(O)cc3)C[C@]12O`, the Potency result in assay [1], in assay [2], in assay [3], in assay [5] and in assay [6] was “inactive” each time. Besides, in assay [4], the Potency is 3.27 µM (active).
As for `O=C(Nc1ccccc1)N1CCN(Cc2ccc3ccccc3n2)CC1`, the Potency entry in assay [1], in assay [2], in assay [3], in assay [4], in assay [5] and in assay [6] was “inactive” each time.
As to `C=C(CO[C@@H]1O[C@H](CO[C@@H]2OC[C@](O)(CO)[C@H]2O)[C@@H](O)[C@H](O)[C@H]1O)C1Cc2cc(C(C)=O)ccc2O1` (some centres undefined), the Potency result in assay [1], in assay [2], in assay [3], in assay [5] and in assay [6] was “inactive” throughout. In addition, in assay [4], the Potency was 5.19 µM (active).
On to `CC(C)(O)C1CCC(C)(C2CCC3(C)C4CCC5C(C)(C(=O)OC6OC(CO)C(O)C(O)C6O)C(O)CC(O)C56CC46CCC23C)O1` (centres undefined), for which the Potency entry in assay [1], in assay [2], in assay [3], in assay [4], in assay [5] and in assay [6] was “inactive” each time.
As for `O=C(CC(c1ccccc1)c1ccccc1)N1CCN(C(c2ccccc2)c2ccccc2)CC1`, the Potency result in assay [1], in assay [2], in assay [3], in assay [4], in assay [5] and in assay [6] was “inactive” throughout.
For `O=C(NCC(O)CO)c1ccncc1Nc1ccc(I)cc1F` (centres undefined), the Potency entry in assay [1], in assay [2], in assay [3], in assay [4], in assay [5] and in assay [6] was “inactive” in each case.
With `CC1=C2C3OC(=O)C(C)C3(O)CCC2(C)CCC1O` (centres undefined), the Potency entry in assay [1], in assay [2], in assay [3], in assay [5] and in assay [6] was “inactive” in each case. Moreover, in assay [4], the Potency was 11.9 µM (active).
Consider `OC[C@H]1O[C@@H](O[C@H]2[C@H](OCCc3ccccc3)O[C@H](CO)[C@@H](O)[C@@H]2O)[C@H](O)[C@@H](O)[C@@H]1O`, for which the Potency entry in assay [1], in assay [2], in assay [3], in assay [5] and in assay [6] was “inactive” throughout. Further, the Potency in assay [4] is 10.3 µM (active).
Take `CN(C)C/C=C/C(=O)Nc1cccc(C(=O)Nc2cccc(Nc3ncc(Cl)c(-c4c[nH]c5ccccc45)n3)c2)c1`: the Potency result in assay [1], in assay [2], in assay [3], in assay [4], in assay [5] and in assay [6] was “inactive” throughout.
With `CC(C)(O[C@@H]1O[C@H](CO)[C@@H](O)[C@H](O)[C@H]1O)C(OC(=O)/C=C\c1ccc(O)cc1)C(=O)OCc1ccc(O[C@@H]2O[C@H](CO)[C@@H](O)[C@H](O)[C@H]2O)cc1` (some centres undefined), the Potency result in assay [1], in assay [2], in assay [3], in assay [4], in assay [5] and in assay [6] was “inactive” in each case.
Take `O=C(O)Cc1cn(C2OCC(O)C(O)C2O[C@@H]2O[C@H](CO)[C@@H](O)[C@H](O)[C@H]2O)c2ccccc12` (some centres undefined): the Potency result in assay [1], in assay [2], in assay [3], in assay [4], in assay [5] and in assay [6] was “inactive” throughout.
